The source of these data is PubChem BioAssay (NCI).

Holding throughout (assay): NCI-60 one-dose screen, 48 h (100 = growth as untreated, 0 = no growth, -100 = all killed)
Holding throughout (conditions): 10 µM unless noted

Assay [1] deals with HCT-15 colon.
Assay [2] concerns HT29 colon.
For assay [3], the system named is SNB-75 CNS.
Assay [4] concerns SNB-19 CNS.
Assay [5] deals with U251 CNS.
In assay [6] the test system is PC-3 prostate.
For assay [7], the system named is SK-MEL-5 melanoma.
Assay [8] concerns UACC-62 melanoma.
Assay [9] deals with LOX IMVI melanoma.
In assay [10] the test system is SK-MEL-28 melanoma.

About 83,000 compounds went through this panel and 20% of them were active in at least one assay; those are over-represented in the sample as a whole.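 96-well plates, one dose, 48 hours. Percent growth reported; active if below 10.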 A number with no mark means an inactive call. Activity calls are given as the source filed them.

In the case of `CN1C(=O)CNC(=O)[C@H](NC(=O)c2nc3ccccc3cc2O)CSSC[C@H]1C(=O)NCCc1nc2ccccc2cc1O`, the growth is 99.7% in assay [1]; 17.6% in assay [2]; 129% in assay [3]; 87% in assay [4]; 71.4% in assay [5]; 55.7% in [6]. Moreover, the growth in assay [7] was 38%; in assay [8], 34.9%; in assay [9] it was -11.5% (active); in [10], 62.8%.
For `C=C1C(=O)O[C@H]2[C@H]1CC/C(COC(=O)C(C)c1ccc(CC(C)C)cc1)=C\CC[C@@]1(C)O[C@@H]21` (stereo not given in full), the growth was -56.1% (active) in [1]; -54.1% (active) in assay [2]; 56.6% in [3]; 64.1% in assay [4]; 1.42% (active) in assay [5]; 16.4% in assay [6]. Besides, the growth was 7.78% (active) in [7], 6.52% (active) in assay [8], -89.1% (active) in assay [9] and 5.16% (active) in assay [10].
In the case of `O=C(N/N=C/c1ccc(Cl)cc1)c1ccc(C(F)(F)F)nc1Nc1cccc(C(F)(F)F)c1`, the growth in assay [1] was -5.13% (active); in [2], 16.1%; in [3] it was 61.3%; in [4] it was 30.4%; in [5] it was 5.89% (active); in assay [6], 9.4% (active). For the same compound, the growth in assay [7] was 33.1%; in assay [8] it was 26.7%; in [9], -13.9% (active); in [10], -2% (active).
For `O=CN(SSN(C=O)C1CCCCC1)C1CCCCC1`, the growth in [1] was 109%; in assay [2] it was 108%; in assay [3] it was 109%; in assay [4], 99.9%; in assay [5], 109%; in [6], 103%. Further, the growth is 119% in assay [7], 85.5% in [8], 96.8% in assay [9] and 116% in assay [10].
As to `COc1ccc(/C=C(\C#N)n2nnc3c(F)cccc32)cc1`, the growth was 13.8% in assay [1]; 13.4% in [2]; -58.8% (active) in [3]; 30.7% in assay [4]; 23.7% in assay [5]; 29.8% in assay [6]. In addition, the growth is 32.3% in assay [7], 29.5% in [8], 19.8% in [9] and 36.4% in [10].
For `O=c1c2cc(F)ccc2sc2c(NCCN3CCOCC3)nc3ccccc3c12`, the growth in assay [1] was 20.8%; in assay [2], 21.6%; in assay [3], 59.5%; in assay [4], 75.3%; in [5], 52.4%; in assay [6] it was 69%. The growth was 95.1% in assay [7], 81.5% in assay [8], 20.6% in assay [9] and 96.7% in assay [10].
As to `CC1(C)C2CC1C1(/C=N/NC(N)=S)C(C2)C(C#N)(C#N)C1(C#N)C#N` (stereo not given), the growth in assay [1] was 27.5%; in assay [2] it was 60.6%; in assay [3], 101%; in assay [4], 94.8%; in assay [5] it was 82.1%; in assay [6], 70.7%. Moreover, the growth in assay [7] was 85.6%; in [8] it was 78.8%; in assay [9], 50.1%; in assay [10], 88.7%.
Regarding `CC(=O)OC[C@H]1OC(Sc2sc(C(=O)c3ccc(Cl)cc3)c(N)c2-c2nc3ccccc3s2)[C@H](OC(C)=O)[C@@H](OC(C)=O)[C@@H]1OC(C)=O` (stereo not given in full), the growth in assay [1] was 82.3%; in assay [2], 81%; in assay [3], 50.1%; in assay [4] it was 92.8%; in assay [5], 88.6%; in [6] it was 83.4%. Besides, the growth is 85.2% in assay [7], 97.9% in assay [8], 68.8% in assay [9] and 94.2% in [10].
With `COc1cc(OCc2cccc(-c3ccc(C(O)c4nccs4)cc3)c2C)cc(OC)c1CNCCNC(C)=O` (stereo not given), the growth was 97.7% in assay [1]; 92.9% in assay [2]; 85% in assay [3]; 94.9% in [4]; 91.1% in assay [5]; 90.2% in [6]. Further, the growth in assay [7] was 91.8%; in [8], 90%; in assay [9], 94.8%; in assay [10], 94.8%.
In the case of `COc1ccc(-c2cc3c4c(nc5ccccc5c4c2)CC(c2cc(OC)c(OC)c(OC)c2)O3)cc1` (stereo not given), the growth in assay [1] was 45.6%; in [2], 45.2%; in assay [3], -30% (active); in [4], 40.1%; in [5], 54.8%; in assay [6], 52.3%. Besides, the growth is 62.6% in assay [7], 52% in [8], 38.4% in assay [9] and 44% in assay [10].
Regarding `COc1ccc(-c2c(C(=O)NS(C)(=O)=O)n(Cc3cccc(C(F)(F)F)c3)c3ccccc23)cc1`, the growth was 79.3% in [1]; 97.5% in assay [2]; 85.1% in [3]; 93.2% in assay [4]; 91% in assay [5]; 70.7% in assay [6]. Besides, the growth is 83% in [7], 88.4% in assay [8], 89.7% in [9] and 99.1% in assay [10].
Take `C=CCc1cc(C)ccc1NC(C(=O)NCC(=O)OC)c1ccccc1` (stereo not given): the growth was 91.8% in assay [1]; 98.4% in [2]; 88.9% in assay [3]; 105% in assay [4]; 97.8% in assay [5]; 89.1% in assay [6]. In addition, the growth was 102% in [7], 95.4% in assay [8], 103% in assay [9] and 101% in assay [10].
Take `Cc1cc(=O)oc2cc(OC(=O)CN3CCN(C)CC3)ccc12`: the growth was 98.9% in assay [1]; 104% in assay [2]; 74.5% in assay [3]; 95.6% in assay [4]; 105% in [5]; 95.2% in assay [6]. In addition, the growth is 101% in assay [7], 95.5% in assay [8], 97.9% in assay [9] and 104% in assay [10].
On to `CNCCCNc1nc2ccccc2c2c(=O)c3cc(OC)ccc3sc12`, for which the growth is 57.5% in assay [1]; 4.95% (active) in assay [2]; 72.6% in assay [3]; 79.3% in assay [4]; 48.3% in [5]; 68.8% in assay [6]. Moreover, the growth in assay [7] was 91.6%; in assay [8], 99.3%; in assay [9] it was -38.1% (active); in [10] it was 103%.
